High-throughput results: PubChem BioAssay, Broad Institute
This excerpt belongs to a sample that is enriched for hits.
Tg IFNy HTS: T. gondii growth inhibition under IFN-gamma; Toxoplasma gondii growth in IFN-gamma-treated host cells; active compounds read low; activity change, negative = inhibition, % (test concentration not listed); 69,000 tested, 3.8% active; AID 1259416; in the data active means activity change below about -70%, passing the limit was not always enough;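 further: host cells are HeLa cells infected with Toxoplasma gondii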
An asterisk follows results filed as active; i = inactive.

SMILES	Tg IFNy HTS
O=C(Cn1nc(-c2ccc(F)cc2)ccc1=O)NCC1OCCc2ccccc21 (centres undefined)	0
CC(=O)CC/C=C(\C)CC/C=C(\C)CC/C=C(\C)CCC=C(C)C	-77*
Cc1n[nH]c(C)c1CCN(C)C(=O)c1cn[nH]n1	0
Nc1nccc2c1ncn2[C@@H]1O[C@H](CO)C(O)C1O (some centres undefined)	-3
COC(=O)c1sccc1S(=O)(=O)N1CCN(c2ncnc3c(C)csc23)CC1	-85*
NCC1Cc2cc(-c3ccc(Cn4ccnc4)cc3)cc(F)c2O1 (centres undefined)	-40
CC1CCN(S(=O)(=O)c2ccc3c(c2)CCC(=O)N3CC(=O)Nc2ccc(C(C)C)cc2)CC1	-73*
CC(=O)Nc1ccc(NC(=O)Cn2c(=O)ccc3cc(S(=O)(=O)N4CCC(C)CC4)ccc32)cc1	63
CC1(C)C2CC[C@]3(C)[C@H](C(=O)C=C4[C@@H]5C[C@@](C)(C(=O)O)CC[C@]5(C)CC[C@]43C)[C@@]2(C)CC[C@@H]1OC(=O)CCC(=O)O (some centres undefined)	18
CO[C@H]1CN(C)C(=O)c2cc(NC(=O)c3ccc(Oc4ccccc4)cc3)ccc2OC[C@H](C)NC[C@H]1C	-98*
CCCCc1ccc(Nc2ncnc3c2cnn3-c2ccc(C)cc2C)cc1	-55
C[C@H](Nc1cc(NS(=O)(=O)N2CCC2)nc(SCc2cccc(F)c2F)n1)[C@@H](O)CO	23
C=CCOC(=O)C1C(c2ccc(O)c(OCC)c2)c2c([nH][nH]c2=O)CC1(C)O (centres undefined)	10
O=c1nc(SCc2ccc(Cl)cc2)nc(-c2ccccc2)[nH]1	-44
CCc1cnc(N2CCc3cc(C(=O)N4CCCC4)c(N(C)C)nc3CC2)nc1	5
Cc1ccc(-c2nc3sc(-c4ccc(C)cc4)nc3s2)cc1	-12
C[C@@H]1CN([C@@H](C)CO)C(=O)c2cc(NS(=O)(=O)c3cn(C)cn3)ccc2O[C@@H](C)CCCCO[C@@H]1CN(C)C(=O)Nc1ccc(C(F)(F)F)cc1	45
COc1ccc2c(c1)CCc1c-2nc2ccccc2c1N1CCOCC1	-98*
Cc1ccsc1C(=O)N1CC[C@@H]2OCCN(Cc3cccnc3)[C@@H]2C1	-2
Cc1nc(CN)cc(N2C[C@H]3CC[C@H]2C3)n1	-17
CCOC(=O)C1(Cc2cc(-c3ccccc3C)no2)CCN(Cc2ccccn2)CC1	-77*
Cc1ccc(NC(=O)N2CCc3nc(-c4ccccc4)sc3C2)cc1C	101
Cc1c(C(=O)O)sc2ncnc(N(C)CCc3cn[nH]c3)c12	4
C[C@@H](NCCc1ccc(O)cc1)[C@@H](O)c1ccc(O)cc1	-61
COc1ccc(-c2nc(C)c(CCNS(=O)(=O)c3c(C)cc(C)cc3C)s2)cc1	64
SMILES	Tg IFNy HTS
Cc1nc(-c2ccccc2)c(CC(=O)Nc2cc3c(cc2C)OCCO3)s1	-26
Cc1noc(-c2cc(=O)n(CC(=O)Nc3ccc4c(c3)OCCO4)c3ccccc23)n1	80
COCC12CCCOC1CCN(S(=O)(=O)c1cccnc1)C2 (centres undefined)	-4
Cn1ccc(-c2n[nH]c(=O)n2Cc2cccs2)n1	4
Cc1ccc(-c2cc(-c3ccccc3)nc(-c3ccccc3)c2)cc1	-69
Cc1nc(-c2ccc(Cl)cc2)sc1CCNC(=O)c1ccccc1	-43
CCO[C@H]1CC[C@@H]2[C@H]1OCCN2C(=O)Cc1ccc2c(c1)OCO2	-2
O=C(c1ccco1)N1CCc2c([nH]c3ccccc23)C1c1cccnc1 (centres undefined)	-44
COc1ccc(-c2nnn(CC(=O)Nc3ccc(C)cc3)n2)cc1	-97*
O=C(NCCN1CCOCC1)c1csc(-c2ccc(N3CCCC3)nc2)n1	-100*
COc1ccc(-c2nc(-c3ccncc3)[nH]c(=O)n2)cc1	44
CC1=C(C(=O)NCCc2ccc(Cl)cc2)C2(CCN(S(C)(=O)=O)CC2)OC1=O	12
O=C(NCc1cccc(O)c1)Nc1nc(-c2ccncc2)cs1	-74*
C[C@@H]1CN(Cc2ccccc2F)CCN1CC(=O)Nc1ccc(N2CCCCCC2)cc1	444
COc1ccc(C(N)=O)cc1-c1cccc(OC(C)C)c1	1
Cc1ccc(N2CCCC3(CCN(C(=O)c4ccc(N(C)C)cc4)C3)C2)nn1 (centres undefined)	13
Cc1cccc(-c2nc(C)c(CCNS(=O)(=O)c3ccc(-c4ccccc4)cc3)s2)c1	-84*
Cc1noc(C)c1NC(=O)Nc1ccc2c(c1)C(=O)N([C@@H](C)CO)C[C@H](C)[C@@H](CN(C)S(=O)(=O)c1cccs1)OCCCC[C@@H](C)O2	337
O=C(CSc1ccccn1)c1ccc(OCc2ccc(F)cc2)cc1	-23
CCOC(=O)N1CCC2(CC1)OC(=O)C(C)=C2C(=O)NCc1ccccc1OCC	11
O=C1SCCc2c1n(Cc1ccccc1)c1ccccc21	23
O=C(c1ccco1)N1CCc2ncnc(NC3CC3)c2CC1	-86*
O=C1COc2cc3c(cc2N1)NC(=O)CC3c1nccs1 (centres undefined)	-1
Cc1c(C)c(C)c(C(=O)c2cccs2)c(C)c1C	-4
C[C@H](CO)N1C[C@H](C)[C@H](CN(C)Cc2ccccc2C(=O)O)Oc2cc(-c3ccc(F)cc3)ccc2S1(=O)=O	65
SMILES	Tg IFNy HTS
CN1CC(=O)N(c2cnn(C)c2)CC12CCN(C(=O)C1CCOCC1)C2 (centres undefined)	-8
CN(C)S(=O)(=O)c1ccc2c(c1)cc(C(=O)NC1CCCC1)n2Cc1ccncc1	133
CN(C)CC1(O)CCN(C(=O)c2ccc(-c3ccn[nH]3)cc2)C1 (centres undefined)	-8
CN(c1cncc(C(=O)N2CCN(c3cccc(Cl)c3)CC2)c1)S(=O)(=O)c1ccccc1	-15
CCC(Sc1ncc(-c2ccccc2)nn1)C(=O)Nc1sc2c(c1C#N)CCCC2 (centres undefined)	150
O=C1C2CCCCC2C(=O)N1c1ccc(OS(=O)(=O)c2ccccc2)cc1 (centres undefined)	-26
C=CCO[C@H]1CN(Cc2cccc(C#N)c2)[C@H]2COC[C@@H]12	-33
CCCCCCn1c(=O)c(C2=NS(=O)(=O)c3ccccc3N2)c(O)c2ccccc21	-14
CCOc1ccccc1CNc1nc(-c2nnc(-c3ccc(OC)cc3)o2)nc2ccccc12	-13
Cc1ccc(C(=O)N2CCOCC2)cc1	-3
CN(C)CCOCc1nnn2c1CN(Cc1cccs1)CCC2	-35
CCCS(=O)c1ccc2nc(NC(=O)OC)[nH]c2c1 (centres undefined)	18
Cn1cccc1CN1CCC2(CCC(=O)N2Cc2ccncc2)CC1	-12
Cc1cc(C)n(-c2c(Cl)cc(C(F)(F)F)cc2Cl)n1	35
Cc1ccc(-c2ccc[nH]c2=O)c(-n2cccn2)c1	3
CO[C@@H]1CN(C)C(=O)c2ccc(NC(=O)c3ccc4c(c3)OCO4)cc2OC[C@@H](C)N(Cc2ccc3c(c2)OCO3)C[C@H]1C	-80*
O=C(c1ccco1)N1CCCC2(C1)Nc1cccnc1NC2=NCc1ccccc1 (centres undefined)	94
Cc1cc(C)c(S(=O)(=O)Nc2cccc(C(F)(F)F)c2)c(C)c1	7
Cc1csc2c(N3CCc4nnc(C5CCCO5)n4CC3)ncnc12 (centres undefined)	1
Cc1nc2ncccn2c1C(=O)NCc1cnn(-c2cccc(F)c2)c1	-1
Cc1cccc(-c2nc(C)c(CCNC(=O)C(=O)Nc3cccc(F)c3)s2)c1	35
CC(C)c1cccc(NC(=O)Cn2ncc3c(N4CCN(c5ccccn5)CC4)ncnc32)c1	-93*
O=C(COc1nc2ccccc2s1)N1c2ccccc2Sc2ccccc21	0
O=C(NC(=O)c1ccccc1F)OCc1ccc(Cl)cc1Cl	-37
O=C(c1cnccn1)N1CC[C@@H]2C[C@@H](c3ccncn3)O[C@H]2C1	-30
